Reference: PubChem BioAssay (EPA / NIEHS)
Inconclusive results are not listed. Calls of active or inactive are those of the source. The calls were made as follows, unless noted: active = hit-call score of the fitted dose curve at least 0.9, where 1 is the maximum; inactive = score below 0.9.

What was measured:
[1] = read-out: solute carrier (SLC22A1), SLC22A1 (gene 6580); assay: LTEA_HepaRG_SLC22A1: Life Technologies and Expression Analysis (LTEA) Assay for solute carrier (SLC22A1) using HepaRG (AID 2283524); settings: mRNA level, 48 h; actives raise or lower the signal
Procedure, shortened: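 Differentiated human HepaRG cells in serum-free induction medium, exposed 48 h in duplicate to 8-point half-log series from 100 µM top in 0.5% DMSO. SLC22A1 mRNA by TaqMan qRT-PCR normalized to ACTB, GAPDH, POLR2A; bidirectional fit versus DMSO.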

[2] = read-out: Pyruvate Dehydrogenase Kinase 4 (PDK4), PDK4 (gene 5166); assay: LTEA_HepaRG_PDK4: Life Technologies and Expression Analysis (LTEA) Assay for Pyruvate Dehydrogenase Kinase 4 (PDK4) using HepaRG (AID 2283525); settings: mRNA level, 48 h; actives raise or lower the signal
Procedure, shortened: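 HepaRG cells plated 48 h, then switched to serum-free induction medium and exposed in duplicate for 48 h to 8 half-log concentrations from 100 uM in 0.5% DMSO. PDK4 mRNA measured by qRT-PCR, normalized to ACTB, GAPDH and POLR2A; bidirectional fit versus DMSO.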

[3] = read-out: NAD(P)H dehydrogenase [quinone] 1 (NQO1), NQO1 (gene 1728); assay: LTEA_HepaRG_NQO1: Life Technologies and Expression Analysis (LTEA) Assay for NAD(P)H dehydrogenase [quinone] 1 (NQO1) using HepaRG (AID 2283526); settings: mRNA level, 48 h; actives raise or lower the signal
Procedure, shortened: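 Human HepaRG hepatic cells received chemicals for 48 h in serum-free induction medium with 0.5% DMSO, up to 100 uM. Expression was assessed by TaqMan qRT-PCR against housekeeping controls and fitted bidirectionally against DMSO.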

[4] = read-out: Nuclear factor erythroid 2-related factor 2 (Homo sapiens) (UniProt Q16236); assay: LTEA_HepaRG_NFE2L2: Life Technologies and Expression Analysis (LTEA) Assay for Nuclear factor erythroid 2-related factor 2 (NFE2L2) Transcription Factor using HepaRG (AID 2283527); settings: mRNA level, 48 h; actives raise or lower the signal
Procedure, shortened: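 Differentiated human HepaRG cells, serum-free induction medium, exposed 48 h in duplicate to eight half-log concentrations up to 100 uM in 0.5% DMSO. NFE2L2 mRNA by Fluidigm TaqMan qRT-PCR, normalised to ACTB, GAPDH, POLR2A; bidirectional change versus DMSO.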

[5] = read-out: Signal transducer and activator of transcription 3 (Homo sapiens) (UniProt P40763); assay: LTEA_HepaRG_STAT3: Life Technologies and Expression Analysis (LTEA) Assay for Signal transducer and activator of transcription (STAT3) using HepaRG (AID 2283529); settings: mRNA level, 48 h; actives raise or lower the signal
Procedure, shortened: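 Differentiated HepaRG cells, serum-free induction medium, dosed 48 h in duplicate, 8 half-log concentrations from 100 uM in 0.5% DMSO. STAT3 mRNA by qRT-PCR, normalised to ACTB, GAPDH, POLR2A; bidirectional fit versus DMSO.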

[6] = read-out: solute carrier (SLCO1B1), SLCO1B1 (gene 10599); assay: LTEA_HepaRG_SLCO1B1: Life Technologies and Expression Analysis (LTEA) Assay for solute carrier (SLCO1B1) using HepaRG (AID 2283530); settings: mRNA level, 48 h; actives raise or lower the signal
Procedure, shortened: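 HepaRG, serum-free induction medium, 48 h dosing, 8-pt half-log from 100 uM, 0.5% DMSO vehicle, duplicates. Readout: SLCO1B1 mRNA, qRT-PCR, ACTB/GAPDH/POLR2A normalization; up or down fit vs DMSO.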

[7] = read-out: sulfotransferase 2A1 (SULT2A1), SULT2A1 (gene 6822); assay: LTEA_HepaRG_SULT2A1: Life Technologies and Expression Analysis (LTEA) Assay for sulfotransferase 2A1 (SULT2A1) using HepaRG (AID 2283531); settings: mRNA level, 48 h; actives raise or lower the signal
Procedure, shortened: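 Transcript levels of SULT2A1, quantified by qRT-PCR and normalized to three housekeeping genes, serve as the readout. Human HepaRG cultures receive test chemicals for 48 h at up to 100 uM in half-log steps, with 0.5% DMSO vehicle.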

[8] = read-out: Transforming Growth Factor (TGFA), TGFA (gene 7039); assay: LTEA_HepaRG_TGFA: Life Technologies and Expression Analysis (LTEA) Assay for Transforming Growth Factor (TGFA) using HepaRG (AID 2283532); settings: mRNA level, 48 h; actives raise or lower the signal
Procedure, shortened: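 Differentiated HepaRG cells exposed 48 hours in serum-free induction medium, 0.5% DMSO vehicle, 8-point half-log series from 100 uM, in duplicate. TGFA mRNA by TaqMan qRT-PCR, normalised to ACTB, GAPDH, POLR2A; bidirectional fit versus DMSO.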

[9] = read-out: Transforming Growth Factor (TGFB1), TGFB1 (gene 7040); assay: LTEA_HepaRG_TGFB1: Life Technologies and Expression Analysis (LTEA) Assay for Transforming Growth Factor (TGFB1) Transporter using HepaRG (AID 2283533); settings: mRNA level, 48 h; actives raise or lower the signal
Procedure, shortened: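 HepaRG, 48 h post-plating, switched to serum-free induction medium; chemicals 100 uM top, half-log, 8 pts, 0.5% DMSO, dup; 48 h exposure; RNA → Fluidigm TaqMan qRT-PCR; norm ACTB/GAPDH/POLR2A; bidirectional fit vs DMSO.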

TIMP1, TIMP1 (gene 7076) = assay: LTEA_HepaRG_TIMP1: Life Technologies and Expression Analysis (LTEA) Assay for TIMP1 using HepaRG (AID 2283534); settings: mRNA level, 48 h; actives raise or lower the signal
Procedure, shortened: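 Readout is TIMP1 mRNA level measured by qRT-PCR and normalized to three housekeeping genes. Human HepaRG cells were treated for 48 h in duplicate at eight concentrations up to 100 uM (0.5% DMSO); gain or loss fitted against DMSO.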

[10] = read-out: Tumor necrosis factor receptor 1 (TNFRSF1A), TNFRSF1A (gene 7132); assay: LTEA_HepaRG_TNFRSF1A: Life Technologies and Expression Analysis (LTEA) Assay for Tumor necrosis factor receptor 1 (TNFRSF1A) using HepaRG (AID 2283535); settings: mRNA level, 48 h; actives raise or lower the signal
Procedure, shortened: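 Read-out is TNFRSF1A transcript level by TaqMan qRT-PCR, normalized to three housekeeping genes, scored as gain or loss of signal versus 0.5% DMSO. Human HepaRG cells received test chemicals for 48 h at up to 100 uM (half-log series).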

[11] = read-out: Thyroid Hormone Responsive (THRSP), THRSP (gene 7069); assay: LTEA_HepaRG_THRSP: Life Technologies and Expression Analysis (LTEA) Assay for Thyroid Hormone Responsive (THRSP) using HepaRG (AID 2283536); settings: mRNA level, 48 h; actives raise or lower the signal
Procedure, shortened: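 Differentiated HepaRG cells treated 48 h in serum-free induction medium with 8 half-log concentrations up to 100 uM (0.5% DMSO), duplicates. THRSP mRNA by TaqMan qRT-PCR normalised to ACTB, GAPDH, POLR2A; bidirectional fit versus DMSO.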

[12] = read-out: UDP glucuronosyltransferase (UGT1A1), UGT1A1 (gene 54658); assay: LTEA_HepaRG_UGT1A1: Life Technologies and Expression Analysis (LTEA) Assay for UDP glucuronosyltransferase (UGT1A1) using HepaRG (AID 2283538); settings: mRNA level, 48 h; actives raise or lower the signal
Procedure, shortened: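 Human liver HepaRG cultures receive test chemical for 48 h, up to 100 uM in 0.5% DMSO, with phenobarbital induction controls. UGT1A1 mRNA is measured by qRT-PCR and normalized to ACTB, GAPDH and POLR2A.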

[13] = read-out: UDP glucuronosyltransferase (UGT1A6), UGT1A6 (gene 54578); assay: LTEA_HepaRG_UGT1A6: Life Technologies and Expression Analysis (LTEA) Assay for UDP glucuronosyltransferase (UGT1A6) using HepaRG (AID 2283539); settings: mRNA level, 48 h; actives raise or lower the signal
Procedure, shortened: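 HepaRG, 48 h post-plating switch to serum-free induction medium; chemical 48 h, 100 uM top, half-log x8, duplicate, 0.5% DMSO. Phenobarbital 1mM induction control. UGT1A6 mRNA by TaqMan qRT-PCR; gain/loss fit vs DMSO.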

[14] = read-out: X-box binding protein 1 (XBP1), XBP1 (gene 7494); assay: LTEA_HepaRG_XBP1: Life Technologies and Expression Analysis (LTEA) Assay for X-box binding protein 1 (XBP1) using HepaRG (AID 2283540); settings: mRNA level, 48 h; actives raise or lower the signal
Procedure, shortened: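 Transcript levels of XBP1, measured by qRT-PCR and normalised to three housekeeping genes, were fitted bidirectionally relative to 0.5% DMSO controls. Human HepaRG cells received eight-point half-log dilutions from 100 uM for 48 h.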

[15] = ATG_XTT_Cytotoxicity: Cytotoxicity Assessment in the Attagene TRANS-FACTORIAL HepG2 Assay (AID 2283584; active = hit-call score of the fitted dose curve at least 0.9, where 1 is the maximum;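 as to AC50: cells exposed to compound for 24 h before reading; active means loss of viability signal versus DMSO baseline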)
Procedure, shortened: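 Cells: human HepG2, transiently transfected with MRTU reporter constructs. Exposure 24 h. Readout: XTT, cell number. Baseline/neg ctrl DMSO; loss-of-signal scored.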

[16] = LTEA_HepaRG_LDH_cytotoxicity: Cytotoxicity Assessment in the Life Technologies and Expression Analysis (LTEA) Assay (AID 2283563; active = hit-call score of the fitted dose curve at least 0.9, where 1 is the maximum;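 as to AC50: LDH activity released into spent culture medium as a marker of cell death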)
Procedure, shortened: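 Cells were thawed and plated for 48 h. Medium was then replaced with serum-free induction medium. Chemicals (8 half-log points, maximum 100 uM, 0.5% DMSO) were added in duplicate for 48 h, after which spent medium was assayed for LDH.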

[17] = read-out: succinate dehydrogenase complex iron sulfur subunit B (SDHB), SDHB (gene 6390); assay: LTEA_HepaRG_SDHB: Life Technologies and Expression Analysis (LTEA) Assay for succinate dehydrogenase complex iron sulfur subunit B (SDHB) using HepaRG (AID 2283528); settings: mRNA level, 48 h; actives raise or lower the signal
Procedure, shortened: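 HepaRG, 48 h exposure, 8-pt half-log series from 100 uM in 0.5% DMSO, duplicates. Readout: SDHB mRNA by Fluidigm qRT-PCR vs housekeeping genes; bidirectional fit relative to DMSO.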

Measured: AC50

Chain of Signal transducer and activator of transcription 3 (Homo sapiens) (P40763 whole entry, looked up): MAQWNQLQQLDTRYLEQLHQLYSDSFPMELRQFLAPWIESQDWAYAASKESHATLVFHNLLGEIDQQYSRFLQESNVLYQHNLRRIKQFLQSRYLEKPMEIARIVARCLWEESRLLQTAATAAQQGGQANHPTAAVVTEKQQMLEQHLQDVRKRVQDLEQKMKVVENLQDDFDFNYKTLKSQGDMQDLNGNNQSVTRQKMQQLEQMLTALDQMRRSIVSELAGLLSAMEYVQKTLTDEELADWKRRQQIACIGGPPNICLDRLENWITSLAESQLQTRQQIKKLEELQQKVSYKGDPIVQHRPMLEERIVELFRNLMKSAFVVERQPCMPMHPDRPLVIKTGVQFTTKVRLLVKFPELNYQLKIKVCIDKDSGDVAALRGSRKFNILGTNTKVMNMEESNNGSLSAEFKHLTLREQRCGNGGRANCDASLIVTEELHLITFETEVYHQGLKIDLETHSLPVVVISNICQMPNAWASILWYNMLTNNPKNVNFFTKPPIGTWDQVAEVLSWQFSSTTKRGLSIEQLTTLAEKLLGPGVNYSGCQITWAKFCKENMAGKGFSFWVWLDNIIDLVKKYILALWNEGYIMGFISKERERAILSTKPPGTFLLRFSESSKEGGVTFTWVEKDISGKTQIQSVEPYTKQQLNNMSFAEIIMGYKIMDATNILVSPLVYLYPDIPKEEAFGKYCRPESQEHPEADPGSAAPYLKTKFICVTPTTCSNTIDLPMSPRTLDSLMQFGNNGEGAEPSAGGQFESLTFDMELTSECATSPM
Chain of Nuclear factor erythroid 2-related factor 2 (Homo sapiens) (Q16236 whole entry, looked up): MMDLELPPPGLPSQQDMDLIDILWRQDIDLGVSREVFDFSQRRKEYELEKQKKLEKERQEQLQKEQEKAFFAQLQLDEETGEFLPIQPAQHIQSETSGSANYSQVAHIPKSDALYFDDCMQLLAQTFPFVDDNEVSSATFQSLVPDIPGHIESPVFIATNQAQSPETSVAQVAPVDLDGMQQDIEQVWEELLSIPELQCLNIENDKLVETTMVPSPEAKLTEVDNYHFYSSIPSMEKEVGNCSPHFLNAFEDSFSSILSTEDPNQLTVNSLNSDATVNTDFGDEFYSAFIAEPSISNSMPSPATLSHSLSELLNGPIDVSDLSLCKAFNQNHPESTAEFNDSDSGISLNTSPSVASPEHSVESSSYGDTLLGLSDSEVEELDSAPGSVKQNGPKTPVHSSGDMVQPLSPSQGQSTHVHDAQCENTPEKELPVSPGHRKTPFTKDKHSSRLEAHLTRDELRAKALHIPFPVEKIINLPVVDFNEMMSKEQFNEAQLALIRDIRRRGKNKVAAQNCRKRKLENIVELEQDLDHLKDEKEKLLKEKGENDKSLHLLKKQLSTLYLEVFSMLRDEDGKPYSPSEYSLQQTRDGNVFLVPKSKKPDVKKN

O=NO
not listed: [15] | [16] | [17]
inactive: all other assays above

Cc1ccc(-c2cc(C(F)(F)F)nn2-c2ccc(S(N)(=O)=O)cc2)cc1
active: [1] 55.9 µM | [4] 62.7 µM | [5] 89.2 µM | [7] 83.6 µM | [8] 73.1 µM | [9] 84.2 µM | TIMP1, TIMP1 (gene 7076) 88 µM | [10] 93.5 µM | [12] 86.3 µM | [13] 71.6 µM | [14] 50 µM | [15] 149 µM
inactive: [2] | [3] | [6]

Cc1occc(=O)c1O
not listed: [11] | [17]
inactive: all other assays above

O=C(N[C@@H](c1ccccc1)[C@@H]1CCCCN1)c1cccc(C(F)(F)F)c1Cl
inactive: [3] | [8] | TIMP1, TIMP1 (gene 7076) | [11] | [14]
active: [1] 40.5 µM | [2] 50 µM | [4] 83.8 µM | [5] 80.3 µM | [6] 37.1 µM | [7] 78.9 µM | [9] 82.3 µM | [10] 82.2 µM | [12] 57.7 µM | [13] 69.1 µM | [16] 43 µM

CCCCOC(=O)CCCCC(=O)OCCCC
active: [1] 0.243 µM
not listed: [6] | [11] | [15]
inactive: all other assays above

CCCC(=O)O
not listed: [6] | [11] | [15] | [16]
inactive: all other assays above

CC(=O)OCC(COC(C)=O)OC(C)=O
not listed: [6] | [11] | [17]
inactive: all other assays above

C/C=C/C=C/C(=O)O
active: [12] 0.171 µM
not listed: [6] | [17]
inactive: all other assays above
